Measured values published in PubChem BioAssay AID449762 (Southern Research Specialized Biocontainment Screening …, 2010).
Several values for one entry are separate records, joined by “and”; a condition that tells them apart may be missing. Equal entries are not always repeated. Hit rate of the full screen: of about 330,000 compounds, about 1,900 (0.58%) were called active. Roughly 4% stayed inconclusive and do not appear here. These entries were drawn from the full list. Measured potencies and affinities stand elsewhere. A number with no mark means an inactive call. Rule as the data show it: inconclusive = inhibition above about 70% without an active follow-up result; inactive = below that.

Test: M. tuberculosis growth inhibition, HTS (AID 449762);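 also: bacterial growth assessed after seven days of incubation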
Settings: M. tuberculosis H37Rv growth inhibition, 7H9 media; at 25 µM; hits give high values

SMILES	inhibition
O=S(=O)(NCc1ccccn1)c1ccc(Cl)s1	32.5%
N/C(=N\OC(=O)Nc1ccc(Cl)cc1)c1ncc(C(F)(F)F)cc1Cl	3.09%
N/C(=N\OC(=O)Nc1ccccc1)c1ncc(C(F)(F)F)cc1Cl	-4.86%
Cc1ccc(CNC(=O)CNC(=O)[C@@H]2Cc3ccccc3CN2C(=O)OC(C)(C)C)cc1	4.75%
Cc1ccc(-c2cn(-c3ccccc3)c3[n+]2CCCS3)cc1	4.87% and -0.5%
c1ccc(-c2cn(-c3ccccc3)c3[n+]2CCCS3)cc1	-1.4%
Cc1ccccc1CNC(=O)Nc1ccc(Cl)cc1	8.74%
CCOC(=O)/C(=C\C=C\c1ccccc1)NC(=O)c1ccccc1	-0.56%
CCOC(=O)/C(=C/C=C/c1ccccc1)NC(=O)c1ccccc1	5.87%
O=Cc1cccc(Oc2ccc([N+](=O)[O-])cc2[N+](=O)[O-])c1	6.01%
Cc1nn(S(=O)(=O)N(C)C)c(C)c1CN1C(=O)c2ccccc2C1=O	-3.78%
Cc1c(CN(C)C)c2c(n1Cc1ccccc1)C(=O)c1ccccc1-2	-0.73%
Cc1c(CN(C)C)c2c(n1C)C(=O)c1ccc(Br)cc1-2	-6.76%
CC(C)(C)[C@@H]1C=C(C(N)=O)O[C@H](OCc2ccc(CO)cc2)C1	3.59%
CCn1cc(/C=N\NC(=O)c2c[nH]c3ccccc23)c(C)n1	4.35%
COc1cccc2c(=S)c(CCC(C)=O)c(C)[nH]c12	-1.19%
O=C(c1ccccc1)N1N=C(c2ccccc2)CC1(O)C(F)(F)F (stereo not given)	17.4%
O=C(c1ccccc1)N1N=C(c2ccc(F)cc2)CC1(O)C(F)(F)F (stereo not given)	14.8%
COc1ccccc1C1CCN(Cc2ccccc2)CC1	-7.77%
COc1ccccc1C1CCN(Cc2ccc(Cl)c(Cl)c2)CC1	6.04%

SMILES	inhibition
CCCn1c(=S)[nH]c2cc(C(=O)NCC3CCCO3)ccc2c1=O (stereo not given)	-7.34%
COc1ccc(C=Nc2cccc3c(=O)[nH][nH]c(=O)c23)c2ccccc12	-1.04%
COC(=O)N/N=C/c1cc(Br)ccc1O	-4.56%
CC(C)NC(=S)N/N=C/c1ccc(C(C)(C)C)cc1	3.03%
Cc1ccc(/C=N/NC(=O)C(=O)N/N=C/c2ccc(C)o2)o1	-4.38%
Cc1ccc(C)c(/C=N/NC(=S)NC(C)C)c1	-0.52%
COC(=O)c1nonc1NCn1nnc2ccccc21	-13.7%
Cc1ccccc1-n1c(-c2ccoc2)nc2ccccc2c1=O	13.6%
O=C(CCN1CCN(c2ccccc2F)CC1)Nc1ccc(F)cc1	-1.83%
S=c1[nH]nc(C2CCCCC2)n1/N=C/C=C/c1ccccc1	0.75%
Cc1cc(C(=O)OCC(=O)N2CCc3ccccc32)c(C)o1	0.97%
CC(C)(C)c1ccc(OCCC(=O)OCC(=O)NC2CC2)cc1	-4.78%
Cc1ccc(OCCC(=O)OCC(=O)NC(=O)NC2CCCC2)cc1	6.88%
Cc1cc(=O)oc2c(C)c(OC(C)C(=O)NCC(O)c3ccccc3)ccc12 (stereo not given)	0.93%
C[C@H](CO)N1C[C@H](C)[C@@H](CN(C)S(=O)(=O)c2ccc(F)cc2)Oc2c(NC(=O)NC3CCCCC3)cccc2C1=O	6.78%
CCOC(=O)C1CCCN(C2CCN(Cc3nc(-c4ccccc4)no3)CC2)C1 (stereo not given)	-1.09%
Cc1c(Nc2cc(=O)oc3ccccc23)c(=O)n(-c2ccccc2)n1C	-1.53%
CCCc1ccc(S(=O)(=O)NCCc2ccncc2)cc1	2.76%
CCCCc1ccc(S(=O)(=O)NCCc2ccncc2)cc1	21.7%
CCC(C(=O)Nc1cccc(S(=O)(=O)N(C)c2ccccc2)c1)c1ccccc1 (stereo not given)	-1.21%

SMILES	inhibition
O=C(O)c1cccc(Nc2ccc([N+](=O)[O-])c3nonc23)c1	2.67%
COc1cccc(Nc2c([N+](=O)[O-])cncc2[N+](=O)[O-])c1	65.1%
O=C(COC(=O)CSc1ccc(F)cc1)NCc1ccco1	-1.1%
O=C(O)c1cccc(S(=O)(=O)Nc2cccc3ccccc23)c1	20.9%
NC(N)=NN=C1c2ccccc2-c2ccccc21	6.09%
CCN(CC)CCOc1ccc2c(c1)C(=NO)c1cc(OCCN(CC)CC)ccc1-2	9.59%
O=C(Cc1cccc(NC(=O)C2CCN(C(=O)C3CCCC3)CC2)c1)Nc1cccc(C(=O)N2CCCC2)c1	-2.63%
CC(=O)Nc1ccc(NS(=O)(=O)c2ccc(-c3cnc(C4CC4)o3)cc2)cc1	-1.71%
COc1ccc(Cl)cc1S(=O)(=O)N(C)CC(=O)N1CCCC1	7.61%
CCOC(=O)c1ccc(NC(=O)COc2coc(CN3CCc4ccccc43)cc2=O)cc1	34.3%
Cc1ccc(C)c(NC(=O)COc2coc(CN3CCc4ccccc43)cc2=O)c1	47.8%
COc1ccc(OC)c(NC(=O)Cn2cc(C#N)c3ccccc32)c1	-1.64%
Cc1ccc(S(=O)(=O)NC(=O)COc2ccccc2C)c(C)c1	0.6%
O=C(CCC1CCCCC1)NC1=NCCS1	-6.25%
c1ccc(N/N=C2\CCCc3ccccc32)nc1	9.09%
Cc1cc(NC2CCCCC2)nc2ccccc12	10%
O=C(NNC(=O)C1CCN(C(=O)Nc2ccccc2)CC1)c1ccc([N+](=O)[O-])cc1	-0.74%
COc1cc(NC(=O)NNC(=O)c2cc3occc3n2C)cc(OC)c1OC	-1.55%
O=C(Nc1ccc(OC(F)F)cc1)c1ncc(Cl)c(Cl)c1Cl	3.27%
Cc1ccc(CS(=O)(=O)c2ncc(Cl)c(C(=O)Nc3ccc(OC(F)F)cc3)n2)cc1	1.02%
